# Screening data: PubChem BioAssay, several laboratories
# The list is not random: actives were taken first. Their share in the collection is about 1.3%.
# DUSP3 inh: inhibitors of human VHR1 phosphatase (DUSP3) | P51452 | recombinant VHR phosphatase, pNPP absorbance | inhibition, % at 13.3 µM | 290,000 tested, 0.52% active | AID 1654; in the data active means inhibition above about 50%
# Target sequence (P51452 whole entry, looked up): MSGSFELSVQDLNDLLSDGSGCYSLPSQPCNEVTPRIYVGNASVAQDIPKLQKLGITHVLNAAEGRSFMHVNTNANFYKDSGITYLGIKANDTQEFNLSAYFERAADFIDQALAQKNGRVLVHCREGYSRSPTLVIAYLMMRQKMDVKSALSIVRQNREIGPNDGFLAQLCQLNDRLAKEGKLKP
# 3CLpro inhibitor: SARS-CoV 3CLpro protease inhibition; P0C6X7; recombinant SARS-CoV 3CLpro, quenched FRET peptide cleavage; inhibition, % at 6 µM; 290,000 tested, 0.14% active; AID 1706; in the data active means inhibition above about 12%
# Mtb hypoxia rep: inhibitors of hypoxia-regulated fluorescent reporter in Mycobacterium tuberculosis. M. tuberculosis hypoxia-regulated fluorescent reporter, fluorescence. fluorescence inhibition, % (test concentration not listed). 300,000 tested, 0.1% active; in the data active means fluorescence inhibition mostly above about 23%, no sharp cut-off; inactive means mostly below about 17%
# CCHFV vOTU inh: CCHFV vOTU protease inhibition | inhibition, % at 11.5 µM | 370,000 tested, 0.55% active | Pep-AMC fluorescence; in the data active means inhibition above about 30%; further: 0% = vehicle wells with enzyme and 100% = no enzyme wells
# PriA SSB inh: K. pneumoniae PriA-SSBct interaction inhibition | AlphaScreen SSBct-PriA binding, biotinylated peptide | inhibition, % at 33 µM | 430,000 tested, 0.6% active | AID 1272365; in the data active means inhibition mostly above about 37%, no sharp cut-off; inactive means mostly below about 20%;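 further: plate controls were negative control peptide for no effect and reference peptide for full effect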
# * marks the source's active call; other numbers are inactive results; i = inactive; . = no result given; + = active, no number; ! = not active in a repeat.
SMILES,DUSP3 inh,3CLpro inhibitor,Mtb hypoxia rep,CCHFV vOTU inh,PriA SSB inh
O=C(CCl)N(Cc1ccccc1)c1ccccc1,2.2,-0.3,.,-0.3,-18.9
CCOCC(=O)Nc1nc2ccccc2s1,-1.0,-0.2,3.9,-3.5,-14.6
COc1ccc(C(=O)c2c(C(F)(F)F)oc3c2C(=O)c2ccccc2C3=O)cc1OC,-8.3,6.6,.,63.6*,49.4
O=C(Nc1ccc2c(c1)CN(C(=O)c1ccco1)CC2)c1ccc(F)cc1Cl,.,.,.,.,-6.0
COc1cccc(CC(=O)NC2CCCN(Cc3ccccc3F)C2)c1 (stereo not given),-3.2,-4.5,-9.6,-7.5,-3.3
Cc1cc2cc(CNC(=O)CC(c3ccccc3)c3ccccc3)ccc2[nH]1,.,.,.,.,-11.0
Cc1ccc(-n2ncc(C(=O)NCC3CCN(C4CCCC4)C3)c2C2CCN(C(=O)OC(C)(C)C)CC2)cc1C (stereo not given),57.7*,-2.6,-4.7,6.1,14.1
COc1cccc(NC(=O)CCC2CCN(Cc3nccs3)CC2)c1,52.2*,4.7,1.5,7.5,-4.4
O=C(c1ccc(N2CCCCC2)c([N+](=O)[O-])c1)N(Cc1ccccc1)c1ccccn1,39.1,-0.9,6.1,2.7,52.1*
COc1ccc(S(=O)(=O)N2CCN(c3ccc(-c4ccco4)nn3)CC2)cc1OC,.,.,.,.,-6.0
C=CCC(CC(=O)NC(CO)Cc1ccccc1)C(=O)NC(COC(=O)C(CC=C)Cc1ccc(F)cc1)Cc1ccccc1 (stereo not given),.,.,38.1*!,.,.
Cc1ccc(C(=O)Cn2nnc3ccccc32)cc1,21.9,5.5,5.0,4.7,-5.7
CCN(CC)C(=O)CC(c1ccc(N(C)C)cc1)c1c(OC)cc(OC)c2c(-c3ccccc3)cc(=O)oc12 (stereo not given),-1.2,.,4.5,8.5,47.8*
CCOc1ccccc1CNc1ccc(O)cc1,11.8,2.9,2.3,48.3*,10.3
Cn1c(C(=O)N2CCC(C(=O)N3CCOCC3)CC2)cc2sccc21,53.3*,6.2,4.3,-11.6,-7.9
CCCN1CCCc2cc(CCNC(=O)c3cccc(OC)c3OC)ccc21,.,.,.,.,24.0
N#Cc1ccc(/C=C/C(=O)c2ccccc2)cc1,1.7,-0.1,36.2*,4.4,-3.7
CCOC(=O)Cc1csc(NC(=O)CSc2nnc(-c3ccncc3)o2)n1,53.0*,0.5,.,-0.4,5.0
Cc1cc[n+](-c2[nH]c(=O)sc2C=NN=C([O-])c2ccccc2)cc1C,.,.,.,.,-8.1
O=C(Nc1nnc(-c2ccc(Br)s2)o1)c1ccc(Cl)s1,.,.,.,.,-38.0
CCOc1ccccc1OCCCC(=O)N1CCN(S(=O)(=O)c2ccc(Cl)cc2)CC1,.,.,9.8,-3.9,-1.6
CCS(=O)(=O)C1=NN2C(=N)/C(=C\c3ccc(OC(=O)c4ccco4)c(OC)c3)C(=O)N=C2S1,-5.0,3.9,.,15.6,-5.8
NNC(=O)c1cc(-c2ccc(N)cc2)nc2ccc(Br)cc12,54.1*,-0.9,-2.0,-4.2,0.2
COc1cccc2c1C(=N)c1c(O)c3c(c(O)c1C2=O)CC(O)(C(C)=O)CC3OC1CC(N)C(O)C(C)O1 (stereo not given),.,.,.,.,85.2*
Cc1cc(=O)[nH]c(NN=C/C=C/c2ccccc2)n1,.,.,.,.,-6.9
SMILES,DUSP3 inh,3CLpro inhibitor,Mtb hypoxia rep,CCHFV vOTU inh,PriA SSB inh
COC(=O)CSc1ccc2nnc(-c3ccccn3)n2n1,.,.,.,.,77.1*
CCc1ccc(NC(=O)Cn2c(=O)n(CCCCC(=O)NCCC(C)C)c(=O)c3ccccc32)cc1,.,.,.,.,7.0
COc1ccc(C(=O)NN=C(Cc2ncc[nH]2)c2ccccc2)cc1,.,.,-5.2,.,-21.6
CCCCCCn1c(COc2ccccc2)nc2ccccc21,.,.,.,.,-36.0
COc1cccc(CN2CCN(C(=O)C3CCC(=O)N(C4CCCC4)C3)CC2)c1 (stereo not given),51.2*,-4.3,8.0,7.2,-0.7
O=C(O)c1ccc2c(c1)[C@@H]1C=CC[C@@H]1[C@H](c1ccccn1)N2,.,3.7,7.7,54.3*,14.9
Cc1ccc(N)cc1N1CCCC1=O,.,.,.,.,7.0
CCCN1CCCc2cc(CCNC(=O)COc3ccccc3C)ccc21,.,.,.,.,68.0*
O=C(CCc1ccccc1)Nc1ncn[nH]1,52.7*,-0.7,.,-2.5,-3.7
Oc1ccccc1Nc1nc(NCc2ccccc2)c2ccccc2n1,12.9,0.6,-2.9,16.9,49.7*
Cc1ccc(CC(=O)Nc2nnc(-c3ccco3)o2)c(C)c1,.,.,.,.,41.0*
Cc1ccc(NC(=O)CC2(CC(=O)O)CCCC2)cc1,56.9*,3.3,13.3,-9.9,-7.0
CCCN(CCC)CCCNC(=O)c1cn(-c2ccc(OC)cc2)c(=O)c2ccccc12,52.6*,-1.0,-11.3,1.8,-1.6
COc1ccc(OC)c(Nc2nc(CC(=O)NCCc3c[nH]c4ccccc34)cs2)c1,.,.,.,.,16.0*
O=C(Nc1ccc(F)cc1)Nc1ccccc1F,56.3*,1.7,-10.0,11.7,-8.8
Cc1ccc(C(=O)N2CCN(c3ccc(NC(=O)c4cccnc4)cc3)CC2)cc1,15.9,3.3,.,8.9,18.4
COc1ccc(-c2noc(C3CCN(S(=O)(=O)c4ccc(C)c(C)c4)CC3)n2)c(OC)c1,.,.,.,.,-2.0
COc1ccc(-c2csc(CN3CCN(C(=O)c4ccc([N+](=O)[O-])o4)CC3)n2)cc1,.,.,.,.,19.0
COc1ccc(C(=O)Nc2ccc3c(c2)C(=O)c2ccccc2C3=O)cc1OC,-1.7,-3.1,-10.7,-15.0,-10.8
COc1cccc(C(=O)NCC(c2ccc3c(c2)CCCN3C)N2CCCC2)c1OC (stereo not given),.,.,.,.,22.0
COc1ccc(C2NC(=S)N(c3ccccc3)C(C)=C2C(=O)Nc2ccccc2)cc1 (stereo not given),10.7,3.1,.,-1.6,12.3
CCOc1ccc2nc(N3CCCC(C(=O)NC4CCCC4)C3)sc2c1 (stereo not given),52.7*,-4.1,2.4,5.6,-8.1
COc1nn(C)cc1C(=O)NC(C)Cc1ccoc1 (stereo not given),.,.,.,.,-6.0
O=C(COC(=O)CSc1ccc([N+](=O)[O-])cc1)NC1CCCCCCC1,.,.,-2.8,11.1,-12.8
CCC(C)n1c(O)c(C=NNC(=O)c2ccncc2)c(=O)[nH]c1=S (stereo not given),.,.,.,.,62.0
SMILES,DUSP3 inh,3CLpro inhibitor,Mtb hypoxia rep,CCHFV vOTU inh,PriA SSB inh
Cc1ccc(NC(=O)NNC(=O)COc2ccc([N+](=O)[O-])cc2)cc1C,19.2,1.8,1.6,6.1,39.9*
O=C(O)c1cc(Br)ccn1,7.7,-0.8,-14.0,2.4,99.7*
COCCCNC(=O)C1CCCN(S(=O)(=O)c2cccc3nsnc23)C1 (stereo not given),52.7*,0.2,-2.9,-2.2,9.5
Cc1cccc(NC2=CC(=NS(=O)(=O)c3cccs3)c3ccccc3C2=O)c1,.,.,2.1,.,9.0
CC(OC(=O)c1cc(O)c2ccccc2c1O)C(=O)Nc1ccc(C(N)=O)cc1 (stereo not given),.,.,6.1,86.1*,17.5
CCn1nc(-c2cccs2)nc2c(=O)n(C)c(=O)nc1-2,90.0*,.,3.6,.,-10.0
O=C(Nc1ccc2oc(=O)ccc2c1)c1ccc(-c2cccc([N+](=O)[O-])c2)o1,58.5*,-7.7,.,10.2,-0.9
COc1ccc2nc(N(CCN(C)C)C(=O)CSc3ccc(Cl)cc3)sc2c1,.,.,.,.,1.0
O=S(=O)(c1ccccc1)N1CCC(c2ccccn2)C1 (stereo not given),.,.,.,.,40.0*
Cc1ccc(OCc2nc(C#N)c(N3CCCCC3)o2)cc1,14.4,-0.7,15.6,4.4,45.2*
COC(=O)c1ccc(CSc2ccc(NC(=O)C(C)C)nn2)o1,.,.,.,.,-7.0
